# Data from PubChem BioAssay (EPA / NIEHS).
# Values joined by “and” are separate entries in the source; they are usually repeats but may differ in a detail not shown here. Equal values may be shown once. Active and inactive are the calls of the source. The calls were made as follows: active = hit-call score of the fitted dose curve at least 0.9, where 1 is the maximum; inactive = score below 0.9.
# Read-out: Basic fibroblast growth factor (bFGF), FGF2 (gene 2247)
# Test: BSK_MyoF_bFGF: BioMAP Diversity Plus: MyoF Assay for Basic fibroblast growth factor (bFGF) Biomarker Activity (AID 2284246)
# Settings: primary human lung fibroblasts
# Procedure: BSK_MyoF is a cell-based, multiplexed-readout assay that uses lung fibroblasts, a human […] primary cell, with measurements taken at 24 hours after chemical dosing in a microplate: 96-well plate.BSK_MyoF_bFGF is an assay component measured in the BSK_MyoF assay. It measures bFGF antibody related to regulation of gene expression using ELISA technology.Data from the assay component BSK_MyoF_bFGF was analyzed at the endpoint, BSK_MyoF_bFGF, in the positive analysis fitting direction relative to DMSO as the negative control and baseline of activity. Using a type of binding reporter, gain or loss-of-signal activity can be used to understand protein changes. To generalize the intended target to other relatable targets, this assay endpoint is annotated to the 'growth factor' intended target family, where the subfamily is 'basic fibroblast growth factor '.
# The levels of cell surface (or secreted, indicated by the prefix "s") biomarker endpoints were measured by ELISA. Overt cytotoxicity to cells in confluent adherent cultures (all systems other than the BT system) was assessed by measuring total protein levels using sulforhodamine B (SRB) staining in parallel cultures at the time of biomarker measurements, indicated as SRB endpoints. For proliferation assays for adherent cell types, individual cell types are cultured at sub-confluence and relative cell numbers quantified by SRB staining at time points optimized for each system (48 h: 3C and CASM3C systems; 72 h: BT and HDF3CGF systems; 96 h: SAg system). SRB was performed by staining cells with 0.1% SRB after fixation with 10% TCA and reading wells at 560 nm.Viability and proliferation of PBMC (T cells) was quantified by Alamar Blue reduction for the SAg and BT systems. For PBMC viability (referred to as PBMC Cytotoxicity within the assay endpoint names), cells were plated (75,000/well in a 96-well plate) and then chemical samples added for 1 h before addition of activators, SEB and TSST-1 (20 ng/mL final concentration each). Cells were incubated for 90 h. Then, Alamar Blue (20 uL/well) (Invitrogen, Cat DAL1100) was added for 6 h, and the plates were read with a fluorescence microplate reader at 546/580 nm (excitation/emission). For PBMC proliferation, cells were plated and activated as above but incubated for only 16 h prior to addition of Alamar Blue. Plates were read after 6 h.
Structure (SMILES),outcome,AC50
O=P1(NCCCl)OCCCN1CCCl (stereo not given),inactive,–
C=CC(=O)OCC(CC)CCCC (stereo not given),inactive,–
CC(C)(c1cc(Cl)c(O)c(Cl)c1)c1cc(Cl)c(O)c(Cl)c1,–,30.9 µM (active)
O=S(=O)(c1ccccc1)c1ccccc1,inactive,–
O=C(O)CCCc1ccc(N(CCCl)CCCl)cc1,inactive,–
CC1(C)[C@H](C(=O)O[C@H](C#N)c2cccc(Oc3ccccc3)c2)[C@@H]1C=C(Br)Br,inactive,–
CC(C)(C)C(=O)CCl,inactive,–
CNC(=O)Oc1cc(C)c(SC)c(C)c1,inactive,–
Clc1ccc(-c2ccccc2)cc1,inactive,–
O=C1C=CC(=O)C=C1,–,34.7 µM (active) and 30.6 µM (active)
COCC(=O)N(c1c(C)cccc1C)N1CCOC1=O,inactive,–
Nc1ccc(-c2ccc(N)c(N)c2)cc1N,inactive,–
c1ccc(Nc2ccc3ccccc3c2)cc1,–,31 µM (active)
CCC(C)c1cc([N+](=O)[O-])cc([N+](=O)[O-])c1OC(=O)C=C(C)C (stereo not given),–,32.6 µM (active)
Oc1cc(Cl)ccc1Cl,inactive,–
CC(C)(C)C(O)C(Oc1ccc(-c2ccccc2)cc1)n1cncn1 (stereo not given),–,33.6 µM (active)
CCc1cc(C)cc(CC)c1-c1c(OC(=O)C(C)(C)C)n2n(c1=O)CCOCC2,inactive,–
CCCCCCCCCCCC#N,–,32.9 µM (active)
CC(=O)/C=C/c1ccccc1,inactive,–
CCCOC(=O)c1ccccc1C(=O)OCCC,inactive,–
COC(C)(C)CCC[C@H](C)C/C=C/C(C)=C/C(=O)OC(C)C,inactive,–
CC(C)COP(=O)(OCC(C)C)OCC(C)C,inactive,–
C=CCN(CC=C)C(=O)C(Cl)Cl,inactive,–
O=[N+]([O-])C=Cc1ccccc1,–,11.9 µM (active)
O=C1C(Cl)=C(Cl)C(=O)C(Cl)=C1Cl,–,30.9 µM (active)
O=c1[nH]c(Cl)c(Cl)cc1Cl,inactive,–
O=c1c2ccccc2c(=O)c2c1cc(Cl)c1[nH]c3c([nH]c12)c(Cl)cc1c(=O)c2ccccc2c(=O)c13,inactive,–
CC(C)CCCCCCCOP(=O)(Oc1ccccc1)Oc1ccccc1,–,20 µM (active)
Cc1ccc(OP(=O)(Oc2ccc(C)cc2)Oc2ccc(C)cc2)cc1 (tested in a mixture with another compound),inactive,–
CC(C)CCCCCCCOC(=O)c1ccccc1C(=O)OCCCCCCCC(C)C,inactive,–
